Reference: the supplement of paper PMC12819154, “High-throughput peptide-centric local stability assay extends protein–ligand identification to membrane proteins, tissues and bacteria” (Nature Structural & Molecular Biology, 2025)

Target: T1, UniProt P76038
T1 sequence (whole entry): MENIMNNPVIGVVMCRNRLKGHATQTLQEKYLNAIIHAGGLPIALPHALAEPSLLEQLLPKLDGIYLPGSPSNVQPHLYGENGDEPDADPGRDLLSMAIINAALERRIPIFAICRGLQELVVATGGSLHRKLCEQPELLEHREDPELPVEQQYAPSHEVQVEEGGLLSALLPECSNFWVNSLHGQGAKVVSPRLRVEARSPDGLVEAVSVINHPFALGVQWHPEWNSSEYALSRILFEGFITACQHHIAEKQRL
Experiment: log2 fold change of tryptic peptide abundance, ligand vs vehicle (limited proteolysis) (log2 ratio); higher = more trypsin-susceptible (destabilized)
Settings: peptide sequence: GLQELVVATGGSLHRK; peptide start residue: 116; ligand concentration: 5 mM; sample: E. coli desalted lysate; replicate design: treated before aliquoting
Method: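 HT-PELSA: desalted E. coli K-12 BW25113 lysate (with 12 mM MgCl2) incubated with 5 mM ATP (pH 7) or water for 30 min at 25 C, then a 4 min trypsin pulse at 22 C. Peptides were quantified by DIA-MS (4 replicates). Value is the peptide log2 fold change (treated/control); negative = stabilized. Scale: negative = ligand-stabilized region.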
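Note: lysate desalted by size exclusion to strip endogenous ATP, peptide intensities built from DIA-NN precursor signals, and peptides missing any value discarded before comparison.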

Row | SMILES | log2 fold change
1 | Nc1ncnc2c1ncn2[C@@H]1O[C@H](COP(=O)(O)OP(=O)(O)OP(=O)(O)O)[C@@H](O)[C@H]1O [adenosine 5'-triphosphate] | 1.55
